# In the library only some 15% were active in any assay of this set; here they are far more common.
# ELG1 DNA repair = qHTS screen for small molecules that inhibit ELG1-dependent DNA repair in human embryonic kidney (HEK293T) cells expressing luciferase-tagged ELG1; HEK293T ELG1-luciferase reporter, luminescence, 16 h; DNA damage induced by 5-fluorouridine; 330,000 tested, 2.3% active; Potency, µM (highest dose often 46.1 µM), for inactives: at the highest dose activity change, negative = inhibition, hits mostly inhibitors; also: nearly all actives have a fitted effect of over 55% in size
#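 Overnight (16 hr) co-exposure of 2,000 cells/well to 5-fluorouridine and compound at 37 °C preceded detection. Luciferase was quantified via ONE-Glo luminescence; loss of signal denotes inhibition.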
# 12-LOX inh = Primary qHTS assay for inhibitors of human arachidonate 12S-lipoxygenase (ALOX12): Round 2 | AID 1671190, 2021 | purified 12hLO, xylenol orange hydroperoxide absorbance | Potency, µM (titrated, usually from 108 µM), inactives show at the highest dose activity change, negative = inhibition, usual class: inhibitors | 580,000 tested, 1.1% active
#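 Purified human 12hLO at 150 nM in 25 mM Hepes, 0.01% Triton X-100, pH 7.0, preincubated 15 min at room temperature with compound. Reaction started with 40 uM arachidonic acid, 30 min at room temperature. Hydroperoxide measured by Fe-xylenol orange, 573/405 nm absorbance ratio.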
# RORgamma inh = qHTS for inhibitors of ROR gamma transcriptional activity. Drosophila S2 Gal4-RORgamma UAS-luciferase reporter, 20 h. 310,000 tested, 5.4% active. AID 2551, 2010. Nuclear receptor ROR-gamma (Mus musculus), P51450. Potency, µM (top dose mostly 53.6 µM), inactives show at the top dose activity change, negative = inhibition, actives largely listed as inhibitors; also: nearly all actives have a fitted effect of over 60% in size
# Target sequence (P51450 whole entry, looked up, the tested form may be a part): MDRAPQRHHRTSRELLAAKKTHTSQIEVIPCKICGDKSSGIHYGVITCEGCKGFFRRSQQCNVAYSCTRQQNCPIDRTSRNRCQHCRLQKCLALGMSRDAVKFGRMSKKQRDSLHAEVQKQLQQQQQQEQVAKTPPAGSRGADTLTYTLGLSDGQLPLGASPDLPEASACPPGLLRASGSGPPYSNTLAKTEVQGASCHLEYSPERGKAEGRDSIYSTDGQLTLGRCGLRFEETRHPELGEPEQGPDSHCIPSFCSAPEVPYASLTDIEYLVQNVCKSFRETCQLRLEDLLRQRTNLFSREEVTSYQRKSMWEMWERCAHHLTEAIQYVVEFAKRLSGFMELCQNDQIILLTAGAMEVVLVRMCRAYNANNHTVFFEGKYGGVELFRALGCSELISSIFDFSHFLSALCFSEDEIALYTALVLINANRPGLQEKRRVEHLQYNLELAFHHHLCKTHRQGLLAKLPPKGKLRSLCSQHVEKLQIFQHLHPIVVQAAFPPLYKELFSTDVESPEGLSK
#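 Stably transfected Drosophila Schneider cells are the test system, with ROR gamma fused to Gal4 and luciferase under UAS control; luminescence is read after 20 hr of 700 uM copper sulfate induction at ambient temperature.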
# DT40 TDP1 CPT = qHTS for Inhibitors of human tyrosyl-DNA phosphodiesterase 1 (TDP1): qHTS in cells in presence of CPT; chicken DT40 Tdp1-/-;hTDP1 cells + 20 nM CPT, ATP luminescence, 48 h; Potency, µM (titrated, usually from 46.2 µM), for the others: at the top dose activity change, negative = growth inhibition, actives largely listed as inhibitors; 420,000 tested, 12% active; AID 686979, 2013; also: nearly all actives have a fitted effect of over 55% in size
#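 Chicken DT40 Tdp1-/- cells stably complemented with human TDP1 were seeded at 400 cells/well in medium containing 20 nM camptothecin, exposed to pin-transferred compounds, and grown at 37 °C for at least 48 hr. Viability was read as ATP luminescence.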
# TDP1 cell noCPT = qHTS for Inhibitors of human tyrosyl-DNA phosphodiesterase 1 (TDP1): qHTS in cells in absence of CPT. 420,000 tested, 15% active. AID 686978, 2013. Potency, µM (highest dose often 46.2 µM), without a hit: top-dose activity change, negative = growth inhibition, usual class: inhibitors. DT40 Tdp1-/- hTDP1 cells, no CPT, ATP luminescence, 48 h; also: nearly all actives have a fitted effect of over 55% in size
#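 DT40 Tdp1-/-;hTDP1 cells, no CPT (DMSO vehicle only), 400 cells/well; compounds pin-transferred; ≥48 hr, 37 °C; CellTiter-Glo 30 min RT dark, luminescence read.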
# VP16 counter = VP16 counterscreen qHTS for inhibitors of ROR gamma transcriptional activity. 310,000 tested, 3.5% active. Drosophila S2 Gal4-VP16 UAS-luciferase, luminescence, 20 h. Potency, µM (highest dose often 53.6 µM), without a hit: top-dose activity, negative = inhibition, most hits filed as inhibitors;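 also: Gal4-VP16 expression switched on by copper sulfate through the metallothionein promoter; nearly all actives have a fitted effect of over 50% in size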
# Active calls of the source: *; ? = inconclusive; · = not tested or not shown; [ ] = remark or other dose. Calls follow the shape of the dose curve; as a rule, active = well fitted curve in the direction sought with a large enough effect; inconclusive = small, poorly fitted or top-dose-only effect, or another doubt; inactive = no such curve, though single readings can be large; an effect the other way counts as inactive or inconclusive. % is scaled to controls: 0 for no effect and ±100 for the full control effect; potency is read from the fitted curve at half-maximal effect.
SMILES,ELG1 DNA repair,12-LOX inh,RORgamma inh,DT40 TDP1 CPT,TDP1 cell noCPT,VP16 counter
Cc1ccc(F)c(NC(=O)CCN=C2NS(=O)(=O)c3ccccc32)c1,·,46%,·,·,·,·
Nc1nccnc1C(=O)Nc1cccc(NC(=O)c2cccnc2)c1,·,15%,·,·,·,·
Cc1[nH]nc2c1C(c1ccc(F)cc1)C(C#N)=C(N)O2 (stereo not drawn),7%,28%,30%,-1%,3%,-5%
CC(Nc1ccc(C(C)C)cc1)C(=O)Nc1ccc(Cl)cn1 (stereo not drawn),·,10%,·,·,·,·
COc1cc2nc(Nc3ccc(F)cc3)nc(N)c2cc1OC,?,?,-6%,6.5µM*,4.6µM*,-4%
CS(=O)(=O)N1CCC(OC2CCN(C(=O)Nc3cccc(F)c3)CC2)CC1,·,34%,·,·,·,·
O=C(NCC(c1cccs1)N1CCOCC1)c1cccc(S(=O)(=O)Nc2ccc(F)cc2)c1 (stereo not drawn),·,25%,·,?,?,·
COc1ccc(-c2cccc(NS(=O)(=O)c3cccc([N+](=O)[O-])c3)c2)nn1,1%,?,·,?,26µM*,·
O=C(COc1ccc(Cl)cc1)Nc1ccc2nc(SCC(=O)N3CCOCC3)sc2c1,·,-9%,·,?,15µM*,·
CC/C=C\CCCCO,·,25%[176 µM],·,·,·,·
Cn1cc(-c2coc3c(C(=O)Nc4ccccc4)cccc23)cn1,·,-19%,·,?,?,·
COc1ccc(-n2ccc(=O)c(C(=O)Nc3cc(OC)ccc3OC)n2)cc1,·,-55%,·,·,·,·
COc1ccccc1CN(C)C(=O)c1cccc(S(=O)(=O)N2CCN(Cc3ccccc3)CC2)c1,-2%,12%,·,?,?,·
Cc1cc(C)n2nc(C(=O)N/N=C/c3ccccc3Cl)nc2n1,20%,-4%,16%,19%,-27%,7%
COc1ccc(-c2noc(Cn3c(=O)c4ccccc4n(CC(=O)Nc4cccc(C(F)(F)F)c4)c3=O)n2)cc1,·,2%,·,?,16µM*,·
Cc1ccc(Cc2c(C)nn(-c3nc(C)c(C(=O)N4CCCCC4C)s3)c2C)cc1 (stereo not drawn),·,-1%,·,?,15µM*,·
Cc1cn2c(=O)c(S(=O)(=O)Nc3ccc(F)cc3F)c(C)nc2s1,·,-21%,·,-20%,?,·
CC1CC(C)CN(C(=S)Nc2ccc(SC(F)F)cc2)C1 (stereo not drawn),-9%,-6%,5µM*,-19%,?,11µM*
COc1cc(OC)c(C(=O)NC23CC4CC(CC(C4)C2)C3)cc1OC,?,14%,?,?,18µM*,-8%
CCC1(C(=O)N2CCc3ccccc3C2)CCCCC(=O)N1 (stereo not drawn),·,2%,·,·,·,·
COc1ccccc1Cc1c(-c2ccc(OC)c(OC)c2)nc2ccc(C)cn12,·,-24%,·,?,23µM*,·
COc1ccc(-n2cc(-c3ccccc3)c3c(NC4CCCC4)ncnc32)cc1,·,-23%,·,23µM*,18µM*,·
CCn1c2ccccc2c2nc3cc(OC)c(OC)cc3nc21,?,?,-31%,13µM*,13µM*,-9%
O=C1Nc2ccccc2Oc2cc([N+](=O)[O-])cc(Oc3ccccc3)c21,-28%,1%,?,?,?,-17%

# Screening data from PubChem.
